# Results as given in PubChem BioAssay.
# Where “and” joins values, the source holds several entries; their conditions need not be identical. Equal entries are not always repeated. Calls of active or inactive are those of the source.
# Legend:
# [1] = compounds binding Alexa647 anti-His antibody – biochemical, small-molecule microarray, 635 nm fluorescence, artefact control for SMM control protein annotation, primary screen (AID 1128); details: higher = more signal;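 further: score merges feature fluorescence with signal-to-noise for each printed compound spot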
# [2] = tested on: Human papillomavirus type 1a E7 protein (residues 1-88); assay: HPV1a E7 small-molecule binders, primary screen, biochemical, small-molecule microarray, residues 1-88, 635 nm (AID 1129); details: small-molecule microarray binding, fluorescence 635 nm; higher = more signal
# [3] = biological target: Focal adhesion kinase 1 (Homo sapiens) (UniProt Q05397); assay: PTK2 protein binding on printed compound slides – biochemical, small-molecule microarray, 635/667 nm fluorescence, BSA, DTT, primary screen (AID 1130); details: 635 nm fluorescence, higher = more signal;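 further: composite of spot emission at 667 nm and signal to noise over triplicate slides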
# Focal adhesion kinase 1 (Homo sapiens), sequence (Q05397 whole entry, looked up): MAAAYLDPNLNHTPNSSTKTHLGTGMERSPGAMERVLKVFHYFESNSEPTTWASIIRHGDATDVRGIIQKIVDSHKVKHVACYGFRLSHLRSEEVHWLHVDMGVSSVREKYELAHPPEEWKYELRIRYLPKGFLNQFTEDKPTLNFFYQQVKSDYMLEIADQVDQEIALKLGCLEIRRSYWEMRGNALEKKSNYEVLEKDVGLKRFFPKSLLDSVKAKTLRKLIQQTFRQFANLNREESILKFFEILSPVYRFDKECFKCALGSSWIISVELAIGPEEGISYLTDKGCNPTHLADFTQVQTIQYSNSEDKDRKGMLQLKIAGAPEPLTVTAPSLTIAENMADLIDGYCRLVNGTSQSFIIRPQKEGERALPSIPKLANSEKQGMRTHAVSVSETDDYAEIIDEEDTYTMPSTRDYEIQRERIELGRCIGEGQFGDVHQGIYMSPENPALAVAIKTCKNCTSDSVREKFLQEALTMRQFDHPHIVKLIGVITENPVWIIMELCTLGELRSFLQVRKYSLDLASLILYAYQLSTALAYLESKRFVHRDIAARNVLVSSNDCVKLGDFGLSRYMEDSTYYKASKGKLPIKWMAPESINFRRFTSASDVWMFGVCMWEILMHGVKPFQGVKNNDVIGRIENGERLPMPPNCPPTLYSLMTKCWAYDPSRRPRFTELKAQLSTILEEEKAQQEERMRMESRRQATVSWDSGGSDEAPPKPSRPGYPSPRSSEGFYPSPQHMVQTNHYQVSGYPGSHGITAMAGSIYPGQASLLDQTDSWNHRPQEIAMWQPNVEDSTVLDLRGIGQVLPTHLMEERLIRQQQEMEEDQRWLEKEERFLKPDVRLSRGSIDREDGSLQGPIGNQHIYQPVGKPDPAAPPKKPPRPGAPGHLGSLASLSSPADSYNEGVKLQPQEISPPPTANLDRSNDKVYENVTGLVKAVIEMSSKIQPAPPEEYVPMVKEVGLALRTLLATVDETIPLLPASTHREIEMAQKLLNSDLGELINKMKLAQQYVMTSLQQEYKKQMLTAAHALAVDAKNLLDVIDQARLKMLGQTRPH
# [4] = tested on: Fibrinogen (Alexa647-labelled); assay: Alexa647-fibrinogen binding to printed small molecules – biochemical, small-molecule microarray, 635/667 nm fluorescence, artefact control for SMM control-protein annotation, profiling panel (AID 1131); details: fibrinogen-A647 binding fluorescence, higher = more signal;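 further: z-score merges 667 nm fluorescence with per-spot signal-to-noise over triplicate slides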
# [5] = biological target: Follistatin (Homo sapiens) (UniProt P19883); assay: FST protein binding to printed compounds – biochemical, small-molecule microarray, 635/667 nm fluorescence, primary screen (AID 1132); details: 635 nm fluorescence, higher = more signal
# Follistatin (Homo sapiens), sequence (P19883 whole entry, looked up): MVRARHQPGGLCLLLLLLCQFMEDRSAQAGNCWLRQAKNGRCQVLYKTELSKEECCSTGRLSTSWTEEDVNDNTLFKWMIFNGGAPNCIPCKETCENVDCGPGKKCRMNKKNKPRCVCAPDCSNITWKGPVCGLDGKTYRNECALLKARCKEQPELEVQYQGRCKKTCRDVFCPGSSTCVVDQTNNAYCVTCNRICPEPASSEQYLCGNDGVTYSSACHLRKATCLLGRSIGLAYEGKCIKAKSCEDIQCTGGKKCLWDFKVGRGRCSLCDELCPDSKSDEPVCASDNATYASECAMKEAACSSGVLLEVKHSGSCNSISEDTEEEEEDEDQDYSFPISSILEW
# [6] = biological target: Fibroblast growth factor 2 (Homo sapiens) (UniProt P09038); assay: basic fibroblast growth factor binding to printed compounds – biochemical, small-molecule microarray, 635/667 nm fluorescence, primary screen (AID 1133); details: FGF2, fluorescence 635/667, higher = more signal
# Fibroblast growth factor 2 (Homo sapiens), sequence (P09038 whole entry, looked up): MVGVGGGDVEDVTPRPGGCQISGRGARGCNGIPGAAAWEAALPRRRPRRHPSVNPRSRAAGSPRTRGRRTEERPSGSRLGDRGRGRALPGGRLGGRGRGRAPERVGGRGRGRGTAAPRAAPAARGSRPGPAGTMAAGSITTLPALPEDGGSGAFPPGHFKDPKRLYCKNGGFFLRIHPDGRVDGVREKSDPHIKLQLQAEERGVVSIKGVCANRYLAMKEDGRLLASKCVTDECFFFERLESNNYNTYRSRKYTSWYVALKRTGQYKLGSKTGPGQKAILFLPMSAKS
# [7] = JC-1 mitochondrial potential readout, lung cancer cells – cell-based, A549, JC-1 fluorescence, basal, 24 h, 100 nL, profiling panel (AID 1138); details: higher = more signal;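 further: A549 lung adenocarcinoma cells under basal conditions with no added stimulus; test concentration not given here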
# Lefty1 = Lefty1 protein binding to printed compounds – biochemical, small-molecule microarray, 635/667 nm fluorescence, primary screen (AID 1139); details: fluorescence 635/667, higher = more signal
# [8] = tested on: wheat germ agglutinin (Triticum aestivum), Alexa647-labelled; assay: Alexa647-WGA lectin binding to printed small molecules – biochemical, small-molecule microarray, 635/667 nm fluorescence, artefact control for SMM control-protein annotation, profiling panel (AID 1140); details: WGA-A647 binding, 635 nm fluorescence, higher = more signal;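 further: score merges 667 nm feature emission with signal to noise over triplicate slides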
# [9] = biological target: Luciferin 4-monooxygenase (Photinus pyralis) (UniProt P08659); assay: inhibition of purified Photinus pyralis luciferase – biochemical, luminescence, purified enzyme, 2006 set, primary screen (AID 1141); details: purified firefly luciferase, SteadyGlo luminescence, 30 min; higher = more signal, called active from +8 up or from −8 down;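 further: cell-free assay with purified firefly luciferase at 100 ng per well in PBS; test concentration not given here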
# Luciferin 4-monooxygenase (Photinus pyralis), sequence (P08659 whole entry, looked up): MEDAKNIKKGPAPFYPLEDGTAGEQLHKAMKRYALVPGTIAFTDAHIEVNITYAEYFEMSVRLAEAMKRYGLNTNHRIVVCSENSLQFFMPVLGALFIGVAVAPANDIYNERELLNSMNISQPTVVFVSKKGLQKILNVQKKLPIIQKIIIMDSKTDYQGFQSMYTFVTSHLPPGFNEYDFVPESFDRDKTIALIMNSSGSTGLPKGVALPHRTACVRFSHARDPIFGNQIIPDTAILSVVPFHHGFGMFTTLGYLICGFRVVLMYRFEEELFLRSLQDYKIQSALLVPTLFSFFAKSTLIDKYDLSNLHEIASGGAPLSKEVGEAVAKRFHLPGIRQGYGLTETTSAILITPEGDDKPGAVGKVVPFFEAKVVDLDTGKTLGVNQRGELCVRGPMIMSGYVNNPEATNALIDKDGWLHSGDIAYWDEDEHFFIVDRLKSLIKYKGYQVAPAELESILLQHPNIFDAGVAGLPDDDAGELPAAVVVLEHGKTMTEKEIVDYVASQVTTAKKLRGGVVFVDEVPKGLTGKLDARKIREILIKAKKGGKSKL
compound,measurement,setting,value
CC(CO)N1C(=O)[C@@H]2C3C(=O)OCCC=C[C@H]3OC23C=CCN(Cc2ccccc2)C(=O)[C@@H]13 (stereo not given in full),composite z-score,[1],-0.814 and -1.05
same,composite z-score,[2],-0.716 and -0.415
same,composite z-score,[3],0.275 and -0.855
same,composite z-score,[4],-1.73 and -0.886
same,composite z-score,[5],-0.972 and -1.08
same,composite z-score,[6],-0.995 and -0.746
same,z-score,[7],0.739 and 0.735
same,composite z-score,Lefty1,-1.17 and -0.88
same,composite z-score,[8],-1.16 and -0.612
same,z-score,[9],-0.965 (inactive) and -0.875 (inactive)
C=CCN(CCCCC)C(=O)C(c1cccs1)N(C(=O)/C=C\C(=O)O)c1c(Cl)cccc1CO (stereo not given),composite z-score,[1],-2 and 0.586
same,composite z-score,[2],-0.682 and -0.485
same,composite z-score,[3],-0.519 and -0.564
same,composite z-score,[4],-1.31 and -2.3
same,composite z-score,[5],-1.36 and -2.16
same,composite z-score,[6],-2.06 and -2.71
same,z-score,[7],-0.634 and 0.534
same,composite z-score,Lefty1,-1.88 and -1.54
same,composite z-score,[8],-1.74 and -0.357
same,z-score,[9],-0.0903 (inactive) and -0.46 (inactive)
COC(=O)C1=C(C)N(Cc2ccccc2)C2=C(C(C)=O)C[C@@](O)(C(=O)OC)C(=O)N2[C@@H]1c1ccccc1,composite z-score,[1],1.23 and -0.0396
same,composite z-score,[2],0.5 and 0.2
same,composite z-score,[3],0.271 and -0.209
same,composite z-score,[4],-0.378 and 1.02
same,composite z-score,[5],0.247 and 0.12
same,composite z-score,[6],1.55 and 0.0618
same,z-score,[7],1.18 and 1.72
same,composite z-score,Lefty1,1.18 and 0.158
same,composite z-score,[8],-0.48 and 0.228
same,z-score,[9],-0.458 (inactive) and -1.7 (inactive)
C=CCN(C(=O)C(c1cccs1)N(C(=O)/C=C\C(=O)O)c1ccc(CCO)cc1)c1ccc(OC)cc1 (stereo not given),composite z-score,[1],0.502 and -2.51
same,composite z-score,[2],-0.979 and -1.34
same,composite z-score,[3],0.32 and -0.445
same,composite z-score,[4],-1.36 and -2.21
same,composite z-score,[5],-1.14 and -3.18
same,composite z-score,[6],-2.42 and -2
same,z-score,[7],0.413 and 1.3
same,composite z-score,Lefty1,-0.91 and -2.42
same,composite z-score,[8],-0.4 and -0.894
same,z-score,[9],-1.62 (inactive) and -1.01 (inactive)
CCCNC(=O)OC[C@H]1O[C@H](CCON=C(C)CCN2CCc3nc(-c4ccccc4)c(-c4ccccc4)cc3C2)C=C[C@@H]1Oc1ccc(OC)cc1,composite z-score,[1],1.29
same,composite z-score,[2],0.0969
same,composite z-score,[3],0.301
same,composite z-score,[4],0.283
same,composite z-score,[5],0.295
same,composite z-score,[6],0.279
same,z-score,[7],1.87
same,composite z-score,Lefty1,0.236
same,composite z-score,[8],0.356
same,z-score,[9],-0.076 (inactive)
C=CCN(CCCCC)C(=O)C1N(C(C)(C)CO)C(=O)C2C(C(=O)O)C3C=CC21O3 (stereo not given),composite z-score,[1],-0.608 and -2.12
same,composite z-score,[2],-0.943 and -0.793
same,composite z-score,[3],-0.132 and -1.41
same,composite z-score,[4],-2.7 and -1.18
same,composite z-score,[5],-1.39 and -2.44
same,composite z-score,[6],-2.46 and -1.74
same,z-score,[7],-0.401 and 0.244
same,composite z-score,Lefty1,-1.1 and -1.42
same,composite z-score,[8],-0.356 and -1.51
same,z-score,[9],0.169 (inactive) and 0.977 (inactive)
CO[C@@H]1COC(=O)CC=C[C@H](C)[C@@H](NS(=O)(=O)c2ccc(C)cc2)COC(=O)CC=C[C@@H]1C,composite z-score,[1],0.395 and -0.145
same,composite z-score,[2],0.214 and -0.651
same,composite z-score,[3],-0.0379 and -0.578
same,composite z-score,[4],0.0363 and -2.26
same,composite z-score,[5],0.407 and 1.42
same,composite z-score,[6],1.16 and 1.17
same,z-score,[7],1.66 and -1.16
same,composite z-score,Lefty1,1.32 and 0.9
same,composite z-score,[8],0.216 and -0.0758
same,z-score,[9],-0.439 (inactive) and 1.32 (inactive)
C=C[C@H](OC)[C@@H](O)c1ccc(O)c(F)c1,composite z-score,[1],-0.876 and -0.764
same,composite z-score,[2],-1.22 and -1.21
same,composite z-score,[3],-0.918 and -0.807
same,composite z-score,[4],-2.91 and -1.06
same,composite z-score,[5],-1.25 and -1.48
same,composite z-score,[6],-0.826 and -1.47
same,z-score,[7],-0.547 and -0.0182
same,composite z-score,Lefty1,-2.23 and -1.28
same,composite z-score,[8],-1.47 and 0.129
same,z-score,[9],-0.173 (inactive) and -0.446 (inactive)
C=CC[C@H](O)c1ccc(OCCO)cc1,composite z-score,[1],0.185 and 0.0367
same,composite z-score,[2],-1.1 and -1.32
same,composite z-score,[3],-1.14 and -0.38
same,composite z-score,[4],-0.0902 and -3.21
same,composite z-score,[5],0.519 and 0.726
same,composite z-score,[6],-0.442 and 0.17
same,z-score,[7],-0.441 and 0.564
same,composite z-score,Lefty1,-0.748 and -0.0547
same,composite z-score,[8],0.542 and 0.645
same,z-score,[9],-1.15 (inactive) and -1.17 (inactive)
C=CCN(C(=O)C(c1cccs1)N(C(=O)/C=C\C(=O)O)C(C)(C)CO)c1ccc(OC)cc1 (stereo not given),composite z-score,[1],-1.01 and -0.0442
same,composite z-score,[2],-0.392 and -0.41
same,composite z-score,[3],-0.675 and 1.18
same,composite z-score,[4],-0.809 and -1.04
same,composite z-score,[5],-1.7 and -1.17
same,composite z-score,[6],-0.855 and -0.862
same,z-score,[7],1.11 and 1.74
same,composite z-score,Lefty1,-1.22 and -0.566
same,composite z-score,[8],-0.747 and -0.0298
same,z-score,[9],-2.86 (inactive) and -5.74 (inactive)
CCN1C(=O)[C@H]2[C@H]3[C@H](O)[C@H](O)CC(=NOC)[C@@H]3CC[C@H]2C1=O,composite z-score,[1],-0.121
same,composite z-score,[2],-0.805
same,composite z-score,[3],-0.384
same,composite z-score,[4],0.245
same,composite z-score,[5],0.0723
same,composite z-score,[6],-0.0102
same,z-score,[7],1.16
same,composite z-score,Lefty1,0.164
same,composite z-score,[8],0.299
same,z-score,[9],-0.554 (inactive)
CO[C@@H]1C=CCC(=O)N2CCC[C@H]2C(=O)OC[C@H](C)C(=O)OC[C@H]1C,composite z-score,[1],0.761
same,composite z-score,[2],-0.624
same,composite z-score,[3],0.0548
same,composite z-score,[4],-1.04
same,composite z-score,[5],1.23
same,composite z-score,[6],0.109
same,z-score,[7],1.54
same,composite z-score,Lefty1,0.864
same,composite z-score,[8],0.508
same,z-score,[9],-1.87 (inactive)
O=C1[C@H]2[C@H]3[C@H](O)[C@H](O)CC(=NOCc4ccccc4)[C@H]3CC[C@H]2C(=O)N1Cc1ccccc1,composite z-score,[1],0.17
same,composite z-score,[2],-0.137
same,composite z-score,[3],-0.0933
same,composite z-score,[4],-0.908
same,composite z-score,[5],0.659
same,composite z-score,[6],0.327
same,z-score,[7],-0.901
same,composite z-score,Lefty1,0.374
same,composite z-score,[8],0.0116
same,z-score,[9],0.983 (inactive)
COC(=O)C1=C(C)N(Cc2ccccc2)[C@]23O[C@](C(=O)OC)(C(=O)N2[C@@H]1c1ccccc1)[C@H]1C(=O)N(C)C(=O)[C@H]13,composite z-score,[1],0.561 and 1.01
same,composite z-score,[2],1.12 and 0.878
same,composite z-score,[3],-0.178 and -0.0654
same,composite z-score,[4],0.938 and 0.0407
same,composite z-score,[5],0.368 and 0.409
same,composite z-score,[6],0.219 and 0.4
same,z-score,[7],-0.993 and 1.4
same,composite z-score,Lefty1,0.817 and 1.17
same,composite z-score,[8],0.638 and 0.366
same,z-score,[9],-0.576 (inactive) and -1.35 (inactive)
